# In all, about 5,500 compounds went through this assay and about 2,000 (36%) were called active. About 18% were inconclusive and are not listed. The list shows a part of the results. Unmarked numbers belong to inactive results. Cut-off read from the data, not from the text of the source: active = normalized growth mostly below about 0.91 (no sharp cut-off); inconclusive = no clear call, values can overlap the other calls; inactive = mostly above about 0.92.
# Assay: chemical genetic growth profiling, strain panel (AID 1159580);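 note: tested at 20 µM; growth read once vehicle control cultures reached saturation at 30 °C; 1 = growth at the plate median or of vehicle wells; lower values mean less growth of the strain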
# Conditions: growth OD
structure (smiles),measurement,setting,value
Cc1cc(O)cc(C)c1Cl,normalized growth,"S. cerevisiae deletion strains, locus YKL009W, strain mrt4, stronger effect = lower value",0.931
same,normalized growth,"S. cerevisiae deletion strains, locus YKL068W, stronger effect = lower value",1
same,normalized growth,"S. cerevisiae deletion strains, locus YKL085W, strain MDH1 (second series), stronger effect = lower value",0.971
same,normalized growth,"S. cerevisiae deletion strains, locus YKL085W, strain MDH1, stronger effect = lower value",0.971
same,normalized growth,"S. cerevisiae deletion strains, locus YKL160W, strain elf1, stronger effect = lower value",0.915
same,normalized growth,"S. cerevisiae deletion strains, locus YKL190W, strain CNB1, stronger effect = lower value",1
same,normalized growth,"S. cerevisiae deletion strains, locus YKR001C, strain vps1, stronger effect = lower value",0.846 (active)
same,normalized growth,"S. cerevisiae deletion strains, locus YKR026C, strain gcn3, stronger effect = lower value",0.952
same,normalized growth,"S. cerevisiae deletion strains, locus YKR091W, strain srl3, stronger effect = lower value",0.958
same,normalized growth,"S. cerevisiae deletion strains, locus YLL001W, strain dnm1, stronger effect = lower value",0.875 (active)
same,normalized growth,"S. cerevisiae deletion strains, locus YLL026W, stronger effect = lower value",0.915 (active)
same,normalized growth,"S. cerevisiae deletion strains, locus YLL041C, strain sdh2, stronger effect = lower value",0.957
same,normalized growth,"S. cerevisiae deletion strains, locus YLR027C, strain aat2, stronger effect = lower value",0.941
same,normalized growth,"S. cerevisiae deletion strains, locus YLR039C, strain RIC1, stronger effect = lower value",0.765
same,normalized growth,"S. cerevisiae deletion strains, locus YLR058C, strain SHM2, stronger effect = lower value",1
same,normalized growth,"S. cerevisiae deletion strains, locus YLR102C, strain apc9, stronger effect = lower value",1
same,normalized growth,"S. cerevisiae deletion strains, locus YLR113W, strain HOG1, stronger effect = lower value",0.944
same,normalized growth,"S. cerevisiae deletion strains, locus YLR221C, strain rsa3, stronger effect = lower value",0.856 (active)
same,normalized growth,"S. cerevisiae deletion strains, locus YLR258W, strain gsy2, stronger effect = lower value",0.924
same,normalized growth,"S. cerevisiae deletion strains, locus YLR262C, strain YPT6 (second series), stronger effect = lower value",0.403 (active)
same,normalized growth,"S. cerevisiae deletion strains, locus YLR262C, strain YPT6, stronger effect = lower value",0.736
same,normalized growth,"S. cerevisiae deletion strains, locus YLR268W, strain sec22, stronger effect = lower value",1.01
same,normalized growth,"S. cerevisiae deletion strains, locus YLR320W, strain mms22, stronger effect = lower value",0.815 (active)
same,normalized growth,"S. cerevisiae deletion strains, locus YLR330W, strain CHS5, stronger effect = lower value",0.994
same,normalized growth,"S. cerevisiae deletion strains, locus YLR342W, strain FKS1 (second series), stronger effect = lower value",0.982
same,normalized growth,"S. cerevisiae deletion strains, locus YLR342W, strain FKS1, stronger effect = lower value",0.935
same,normalized growth,"S. cerevisiae deletion strains, locus YLR357W, strain rsc2, stronger effect = lower value",1.1
same,normalized growth,"S. cerevisiae deletion strains, locus YLR370C, strain arc18, stronger effect = lower value",0.902 (active)
same,normalized growth,"S. cerevisiae deletion strains, locus YLR371W, strain rom2, stronger effect = lower value",0.997
same,normalized growth,"S. cerevisiae deletion strains, locus YLR384C, strain iki3, stronger effect = lower value",0.992
same,normalized growth,"S. cerevisiae deletion strains, locus YLR418C, strain cdc73, stronger effect = lower value",1
same,normalized growth,"S. cerevisiae deletion strains, locus YML016C, strain PPZ1, stronger effect = lower value",0.992
same,normalized growth,"S. cerevisiae deletion strains, locus YML032C, strain rad52, stronger effect = lower value",0.957
same,normalized growth,"S. cerevisiae deletion strains, locus YML120C, strain ndi1, stronger effect = lower value",0.917
same,normalized growth,"S. cerevisiae deletion strains, locus YML124C, strain tub3, stronger effect = lower value",0.996
same,normalized growth,"S. cerevisiae deletion strains, locus YMR058W, strain fet3, stronger effect = lower value",0.871 (active)
same,normalized growth,"S. cerevisiae deletion strains, locus YMR078C, strain ctf18, stronger effect = lower value",0.994
same,normalized growth,"S. cerevisiae deletion strains, locus YMR125W, strain sto1, stronger effect = lower value",1.04
same,normalized growth,"S. cerevisiae deletion strains, locus YMR129W, stronger effect = lower value",0.966
same,normalized growth,"S. cerevisiae deletion strains, locus YMR205C, strain PFK2, stronger effect = lower value",0.898
same,normalized growth,"S. cerevisiae deletion strains, locus YMR223W, strain ubp8, stronger effect = lower value",1.02
same,normalized growth,"S. cerevisiae deletion strains, locus YMR231W, strain pep5, stronger effect = lower value",0.754 (active)
same,normalized growth,"S. cerevisiae deletion strains, locus YMR307W, strain GAS1, stronger effect = lower value",0.904
same,normalized growth,"S. cerevisiae deletion strains, locus YNL067W, strain RPL9B, stronger effect = lower value",0.972
same,normalized growth,"S. cerevisiae deletion strains, locus YNL071W, strain lat1, stronger effect = lower value",0.821 (active)
same,normalized growth,"S. cerevisiae deletion strains, locus YNL153C, strain GIM3, stronger effect = lower value",1.02
same,normalized growth,"S. cerevisiae deletion strains, locus YNL183C, strain NPR1, stronger effect = lower value",0.88
same,normalized growth,"S. cerevisiae deletion strains, locus YNL209W, strain ssb2, stronger effect = lower value",0.929
same,normalized growth,"S. cerevisiae deletion strains, locus YNL233W, strain BNI4, stronger effect = lower value",0.992
same,normalized growth,"S. cerevisiae deletion strains, locus YNL248C, strain rpa49, stronger effect = lower value",0.835 (active)
same,normalized growth,"S. cerevisiae deletion strains, locus YNL250W, strain rad50, stronger effect = lower value",0.992
same,normalized growth,"S. cerevisiae deletion strains, locus YNL271C, strain bni1, stronger effect = lower value",1
same,normalized growth,"S. cerevisiae deletion strains, locus YNL298W, strain CLA4, stronger effect = lower value",0.913
same,normalized growth,"S. cerevisiae deletion strains, locus YNL307C, strain MCK1, stronger effect = lower value",0.995
same,normalized growth,"S. cerevisiae deletion strains, locus YNL322C, strain KRE1 (second series), stronger effect = lower value",0.961
same,normalized growth,"S. cerevisiae deletion strains, locus YNR049C, strain mso1, stronger effect = lower value",0.97
same,normalized growth,"S. cerevisiae deletion strains, locus YNR052C, strain pop2, stronger effect = lower value",1.01
same,normalized growth,"S. cerevisiae deletion strains, locus YOL006C, strain TOP1, stronger effect = lower value",0.979
same,normalized growth,"S. cerevisiae deletion strains, locus YOL012C, strain htz1",1.64
same,normalized growth,"S. cerevisiae deletion strains, locus YOL147C, strain pex11, stronger effect = lower value",0.997
same,normalized growth,"S. cerevisiae deletion strains, locus YOR001W, strain rrp6, stronger effect = lower value",0.892
same,normalized growth,"S. cerevisiae deletion strains, locus YOR061W, strain CKA2, stronger effect = lower value",0.993
same,normalized growth,"S. cerevisiae deletion strains, locus YOR069W, strain VPS5, stronger effect = lower value",1
same,normalized growth,"S. cerevisiae deletion strains, locus YOR070C, strain gyp1, stronger effect = lower value",0.906 (active)
same,normalized growth,"S. cerevisiae deletion strains, locus YOR080W, strain dia2, stronger effect = lower value",1.02
same,normalized growth,"S. cerevisiae deletion strains, locus YOR083W, strain WHI5, stronger effect = lower value",0.899
same,normalized growth,"S. cerevisiae deletion strains, locus YOR106W, strain vam3, stronger effect = lower value",0.817 (active)
same,normalized growth,"S. cerevisiae deletion strains, locus YOR136W, strain idh2, stronger effect = lower value",0.998
same,normalized growth,"S. cerevisiae deletion strains, locus YOR144C, strain elg1, stronger effect = lower value",1
same,normalized growth,"S. cerevisiae deletion strains, locus YOR184W, strain ser1, stronger effect = lower value",0.958
same,normalized growth,"S. cerevisiae deletion strains, locus YOR231W, strain MKK1, stronger effect = lower value",0.946
same,normalized growth,"S. cerevisiae deletion strains, locus YOR265W, strain rbl2, stronger effect = lower value",0.945
same,normalized growth,"S. cerevisiae deletion strains, locus YOR270C, strain vph1, stronger effect = lower value",0.674 (active)
same,normalized growth,"S. cerevisiae deletion strains, locus YOR290C, strain snf2, stronger effect = lower value",0.908
same,normalized growth,"S. cerevisiae deletion strains, locus YOR316C, strain cot1, stronger effect = lower value",0.993
same,normalized growth,"S. cerevisiae deletion strains, locus YPL051W, strain arl3, stronger effect = lower value",0.715 (active)
same,normalized growth,"S. cerevisiae deletion strains, locus YPL055C, strain LGE1, stronger effect = lower value",0.947
same,normalized growth,"S. cerevisiae deletion strains, locus YPL078C, strain atp4, stronger effect = lower value",0.838 (active)
same,normalized growth,"S. cerevisiae deletion strains, locus YPL106C, strain sse1, stronger effect = lower value",1.1
same,normalized growth,"S. cerevisiae deletion strains, locus YPL240C, strain hsp82, stronger effect = lower value",0.951
same,normalized growth,"S. cerevisiae deletion strains, locus YPL241C, strain CIN2, stronger effect = lower value",0.999
same,normalized growth,"S. cerevisiae deletion strains, locus YPL256C, strain CLN2, stronger effect = lower value",0.92
same,normalized growth,"S. cerevisiae deletion strains, locus YPR119W, strain clb2, stronger effect = lower value",0.997
same,normalized growth,"S. cerevisiae deletion strains, locus YPR141C, strain kar3, stronger effect = lower value",0.999
same,normalized growth,"S. cerevisiae deletion strains, locus YPR163C, strain tif3, stronger effect = lower value",1.01
same,normalized growth,"S. cerevisiae deletion strains, locus YPR167C, strain met16, stronger effect = lower value",0.99
same,normalized growth,"S. cerevisiae deletion strains, strain wtn01, stronger effect = lower value",0.96
same,normalized growth,"S. cerevisiae strains, strain wild type, stronger effect = lower value",0.998
